# Measurements published in PubChem BioAssay AID463173 (ICCB-Longwood Screening Facility, Harvard Medical School, 2010).
# About 1,700 (3.3%) of roughly 52,000 compounds were called active. Only a selection was taken, and actives are over-represented in it overall. Values without a mark were called inactive. No stated cut-off is given here; in the data, active means survival mostly below about 52% (no sharp cut-off); inactive means mostly above about 56%.
# System: Wild type
# Test: growth inhibition of S. aureus wild type versus tarO mutant, primary screen, teichoic acid synthesis inhibitors, RN4220, OD600 (AID 463173)
# Settings: S. aureus RN4220 wild type/DeltatarO growth, OD600, 18 h, stronger effect = lower value, screened at 18.75 µg/mL (by protocol)
row,SMILES,survival
1,COC(=O)CNC(=O)N1CCN(S(=O)(=O)c2ccc3c(ccn3C)c2)CC1,79%
2,CCOc1ccc(-n2c(SCC(=O)Nc3cc(C)ccc3C)nc3c([nH]c4ccccc43)c2=O)cc1,59%
3,COc1ccccc1CNC(=O)c1cc2c(-c3ccc(Cl)cc3)nn(C)c2s1,151%
4,CN1C(N)=NC(=O)C1(CO)CO,104%
5,CCCCCOC(=O)CSc1ncnc2sc3c(c12)CCC(C)C3 (centres undefined),-1% (active)
6,Cc1csc2nc(-c3cccc(NC(=O)c4c(F)cccc4F)c3)cn12,121%
7,Cc1nc(N2CCOCC2)c2c(C(=O)NCCc3ccccc3)c(C)oc2n1,-3% (active)
8,CN(Cc1ccccc1)S(=O)(=O)c1ccc(F)c(C(=O)Nc2cccc(Cl)c2Cl)c1,159%
9,Cc1ccc(C)c(Cn2c3ccccc3c3cnn(CC(=O)NCCC4=CCCCC4)c(=O)c32)c1,82%
10,Cc1cc(C)c(-c2n[nH]c3c2C(c2ccccc2F)N(CCO)C3=O)c(O)c1 (centres undefined),83%
11,O=C(COc1ccc(Cl)cc1Cl)Nc1ccc(C(=O)OC2CCCCC2)cc1,78%
12,CC1CCN(C(=O)c2cc(-c3ccc(Cl)cc3)on2)CC1,85%
13,O=C(c1ccc(F)cc1)n1nc(-c2cccnc2)nc1NCc1ccccc1,81%
14,COC(=O)c1scc(-c2ccc(C)cc2)c1S(=O)(=O)N1CCN(c2cccc(OC)c2)CC1,53%
15,Cc1ccc(CNC(=O)CN(C)S(=O)(=O)c2ccc3c(c2)c(=O)n(C)c(=O)n3C)cc1,84%
16,Cc1oc(-c2ccc(C(=O)NCCc3ccc(Cl)cc3)cc2)nc1CSc1ccccc1,59%
17,CCOc1ccccc1NS(=O)(=O)c1cnc(N)nc1,-3% (active)
18,COc1ccc(-c2nc3ccccc3n2Cc2ccccc2)cc1,0% (active)
19,CCOC(=O)c1cnn(Cc2ccccc2)c1N,104%
20,CC(C)(C)OC(=O)N1CCC(c2c(C(=O)NCCN3CCOCC3)cnn2-c2ccccc2)CC1,64%
21,CCCCCc1ccc(-c2ccc(C(=O)Oc3ccc(C(=O)OC)cc3)cc2)nc1,74%
22,Cc1ccc(C(=O)Nc2ccc(C(=O)O)cc2)cc1S(=O)(=O)Nc1ccccc1,73%
23,O=C(/C=C/c1ccccc1)N1CCN(CCN2C(=O)C3C4C=CC(C4)C3C2=O)CC1 (centres undefined),124%
24,Cc1ccc(-c2nc3ccc(Cl)cn3c2Nc2ccccc2C)s1,94%

row,SMILES,survival
1,O=C(c1cccc(F)c1)N1CCC(c2c[nH]c3ccccc23)(c2c[nH]c3ccccc23)CC1,63%
2,CSc1nnc(-c2cc3ccccc3cc2O)n1C,111%
3,O=C(Cn1cnc2onc(-c3ccc(F)cc3)c2c1=O)N1CCN(c2ccccc2F)CC1,71%
4,Cc1cc(OCCCn2c(CCNC(=O)C3CCCCC3)nc3ccccc32)ccc1Cl,0% (active)
5,O=S1(=O)c2ccccc2N(Cc2ccccc2)c2ccccc21,69%
6,CCC(Sc1nc2ccncc2[nH]1)C(=O)Nc1cc(Cl)ccc1C (centres undefined),126%
7,CCCc1nn2c(=O)cc(COC(=O)c3ccc(NC(=O)COc4ccc(F)cc4)cc3)nc2s1,10% (active)
8,COc1ccc(NC(=O)c2cccn2-c2nnc(N3CCCCC3)s2)c(OC)c1,73%
9,COC(=O)c1ccc(Cl)cc1NC(=O)N(Cc1ccc(C)o1)C1CCN(C(C)=O)CC1,76%
10,Cc1ccc(Nc2nc(N)nc(CSc3nc4ccccc4s3)n2)cc1,32%
11,Cc1ccc(CC(=O)N(Cc2nc(-c3ccc(C)cc3)no2)C(C)C)cc1,-1% (active)
12,CCOC(=O)c1ccccc1NC(=O)c1ccncc1,94%
13,COc1cc(OC)cc(C(=O)Nc2cc(-c3nc4ccccc4s3)ccc2OC)c1,67%
14,Cn1c(=O)c2c(nc(Oc3ccccc3)n2Cc2c(Cl)cccc2Cl)n(C)c1=O,73%
15,C=CCc1ccccc1OCCSc1nc(-c2ccccc2F)nc2cc(=O)[nH]n12,80%
16,Cc1cccc(C(=O)Nc2cccc(OCc3cc(=O)n4ccccc4n3)c2)c1,72%
17,O=C(Nc1ccc2oc(-c3ccncc3)nc2c1)c1ccccc1Cl,73%
18,COc1ccc(N2CCN(C(=O)CCn3nc(C)c(S(=O)(=O)N4CCCC4)c3C)CC2)cc1,80%
19,COC(=O)c1cc2oc(C)cc2n1Cc1ccc(Cl)cc1,72%
20,Cc1ccc(CN2CCC(CNC(=O)Nc3cccc(Cl)c3C)C2)cc1 (centres undefined),88%
21,COc1ccccc1N1CCN(c2nc3ccc(C)cc3nc2-n2nc(C)cc2C)CC1,0% (active)
22,O=C(c1ccc(F)cc1)N1c2ncnn2C2(CCCCC2)[C@@H]2CCCC[C@@H]21,82%
23,COCCn1ccc2c(OCC(=O)Nc3cccc(OC)c3)cccc2c1=O,90%
24,Cc1ccc2c(c1)C(C)(c1ccccc1)CC(C)(C)N2C(=O)c1ccc(F)cc1 (centres undefined),-2% (active)

row,SMILES,survival
1,O=C(CC(c1cccs1)N1Cc2ccccc2C1=O)Nc1ccc(F)cc1 (centres undefined),91%
2,CCOc1ccccc1NC(=O)Cn1nnc(C(=O)NCc2ccc(F)cc2)c1N,101%
3,Cc1ccccc1-c1nnc(SCC(=O)N2CCCc3ccccc32)o1,15% (active)
4,COc1ccc(N2CCN(CC(O)COc3ccc(C(C)C)c(C)c3)CC2)cc1 (centres undefined),85%
5,O=C(Nc1ccccn1)c1ccccc1O,110%
6,Cc1ccc(C(=O)NCc2nnnn2-c2ccc(C)c(C)c2)cc1,82%
7,CCCCN(CCCC)CCNC(=O)CN1C(=O)CSc2ccc(S(=O)(=O)N3CCCCC3)cc21,110%
8,Cc1cccn2c(=O)cc(COc3ccc(NC(=O)c4cccc(F)c4)cc3)nc12,-1% (active)
9,Oc1ccccc1-c1nnc(SCc2ccccc2)o1,103%
10,CCOCCCNC(=O)c1cnc2sc(N3CCCCCC3)nn2c1=O,68%
11,O=C(CCSCc1ccccc1Cl)NCCc1ccccc1,74%
12,CC(=O)Nc1ccc(S(=O)(=O)N2CCN(Cc3ccccc3Cl)CC2)cc1,117%
13,Cc1ccc(-n2c(SCC(=O)c3ccccc3)nc3c([nH]c4ccccc43)c2=O)cc1,-6% (active)
14,Cc1ccc(S(=O)(=O)N2CCCc3cc(NC(=O)c4ccc(C(F)(F)F)cc4)ccc32)cc1,110%
15,COc1ccc(OC)c(CNC(=O)c2ccc(-c3nc(CSc4ccccc4)c(C)o3)cc2)c1,129%
16,CCOc1ccc(-c2nnc(Nc3ccc(S(N)(=O)=O)cc3)c3ccccc23)cc1,88%
17,COc1ccc(CCNc2nccn(-c3ccc(C)c(C)c3)c2=O)cc1OC,83%
18,CCc1ccc(N2CCn3c2nc2c3c(=O)n(CCCc3ccccc3)c(=O)n2C)cc1,88%
19,Cc1ccc(S(=O)(=O)C(CNC(=O)c2ccc(C(F)(F)F)cc2)c2ccco2)cc1 (centres undefined),134%
20,CCOC(=O)CSc1nc2ccc(NC(=O)c3cccc(F)c3)cc2s1,87%
21,Cc1cc(C)cc(-n2ccn(CC(=O)Nc3ccccc3F)c(=O)c2=O)c1,82%
22,Cn1c(=O)n(C)c2cc(N3CCOCC3)c(NS(=O)(=O)c3ccc(Br)cc3)cc21,82%
23,COC(=O)c1ccc(OC)c(Cn2c(=O)n(-c3ccc(C)cc3)c(=O)c3c2cnn3C)c1,76%
24,O=C(C1CCN(c2ncnc3c2nc2n3CCCCC2)CC1)N1CCN(c2cccc(Cl)c2)CC1,57%

row,SMILES,survival
1,COc1ccc(OCC(=O)Nc2ccc(-c3nc4ncccc4o3)cc2)cc1,119%
2,Cc1ccc2c(c1)sc1nc(=O)n(-c3ccc(Cl)c(Cl)c3)c(=O)n12,-4% (active)
3,CCc1ccc(CNc2ncc(-c3cccc(OC)c3)n2C)cc1,4% (active)
4,Cc1ccc(-c2nnn3c2nc(NC2CCC(C)CC2)c2ccccc23)cc1 (centres undefined),4% (active)
5,Cc1cn2c(=O)cc(COC(=O)c3ccc(NC(=O)c4ccc(C(C)(C)C)cc4)cc3)nc2s1,-3% (active)
6,CCOc1cc(CNc2ccc(O)cc2)cc(Cl)c1OCc1ccccc1,-5% (active)
7,COc1ccc(NC(=O)CC2C(=O)N(c3ccc(F)cc3)C(=O)N2Cc2ccco2)cc1 (centres undefined),90%
8,Cc1ccc(C2c3[nH]c4ccccc4c3CCN2C(=O)c2ccc(N(C)C)cc2)cc1 (centres undefined),68%
9,COc1ccc2c(c1)c(=O)c(C(=O)c1ccc(F)cc1)cn2CC(=O)Nc1ccc2c(c1)OCO2,91%
10,CCC(C)NC(=O)c1sc2nc(C)c(C(=O)Nc3ccc(Cl)cc3)c(-c3ccc(Br)cc3)c2c1N (centres undefined),106%
11,Cc1ccc(NC(=O)Cn2c(=O)n(CCC(C)C)c(=O)c3cccnc32)cc1C,90%
12,CCC(=O)Nc1ccc(-c2nc3ccc(NC(=O)CC)cc3[nH]2)cc1,113%
13,COc1cccc(CNC(=O)Cn2c(SCC(=O)Nc3ccc(F)cc3)nc3ccccc32)c1,0% (active)
14,Cc1cccc(Cc2c(C)nc3nc(SCc4ccccc4C)nn3c2C)c1,87%
15,Cc1c(Cl)cccc1-c1ccc(/C=C(\C#N)c2nc3ccccc3[nH]2)o1,8% (active)
16,Cc1nc(N2CCCC2)c2c(C(=O)Nc3ccc(C)c(Cl)c3)c(C)oc2n1,130%
17,CCCNC(=O)c1ccc2c(c1)sc1nc(-c3ccc(C)cc3)cn12,103%
18,Cc1ccc(C(=O)CC2(O)C(=O)N(Cc3ccccc3F)c3ccccc32)cc1 (centres undefined),71%
19,Cc1ccc(C(=O)c2sc(Nc3ccc(F)cc3)c(C#N)c2N)cc1,108%
20,Cc1cn2c(=O)cc(COC(=O)c3cccc(NC(=O)COc4ccccc4Cl)c3)nc2s1,124%
21,Cc1nc(SCc2cccc(Cl)c2)nc2c1CCCC2,-8% (active)
22,COc1ccc(-c2nc(N)n(C(C)=O)n2)cc1,107%
